Measured values published in PubChem BioAssay AID2796 (The Scripps Research Institute Molecular Screening Center, 2010).
About 8,000 (2.5%) of roughly 320,000 compounds were called active. Rule as the data show it: active = activation above about 47%; inactive = the rest. Many of the other results were omitted from the sample, so actives are more common in it than they were.

Target: Aryl hydrocarbon receptor (Homo sapiens) (UniProt P35869)
Assay: AHR activators, primary screen, cell-based, luminescence, luciferase reporter, human (AID 2796);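 also: 0% = vehicle wells and 100% = reference agonist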
Conditions: AHR-responsive luciferase reporter cells, at 5 µM, active compounds read high

Aryl hydrocarbon receptor (Homo sapiens), sequence (P35869 whole entry, looked up): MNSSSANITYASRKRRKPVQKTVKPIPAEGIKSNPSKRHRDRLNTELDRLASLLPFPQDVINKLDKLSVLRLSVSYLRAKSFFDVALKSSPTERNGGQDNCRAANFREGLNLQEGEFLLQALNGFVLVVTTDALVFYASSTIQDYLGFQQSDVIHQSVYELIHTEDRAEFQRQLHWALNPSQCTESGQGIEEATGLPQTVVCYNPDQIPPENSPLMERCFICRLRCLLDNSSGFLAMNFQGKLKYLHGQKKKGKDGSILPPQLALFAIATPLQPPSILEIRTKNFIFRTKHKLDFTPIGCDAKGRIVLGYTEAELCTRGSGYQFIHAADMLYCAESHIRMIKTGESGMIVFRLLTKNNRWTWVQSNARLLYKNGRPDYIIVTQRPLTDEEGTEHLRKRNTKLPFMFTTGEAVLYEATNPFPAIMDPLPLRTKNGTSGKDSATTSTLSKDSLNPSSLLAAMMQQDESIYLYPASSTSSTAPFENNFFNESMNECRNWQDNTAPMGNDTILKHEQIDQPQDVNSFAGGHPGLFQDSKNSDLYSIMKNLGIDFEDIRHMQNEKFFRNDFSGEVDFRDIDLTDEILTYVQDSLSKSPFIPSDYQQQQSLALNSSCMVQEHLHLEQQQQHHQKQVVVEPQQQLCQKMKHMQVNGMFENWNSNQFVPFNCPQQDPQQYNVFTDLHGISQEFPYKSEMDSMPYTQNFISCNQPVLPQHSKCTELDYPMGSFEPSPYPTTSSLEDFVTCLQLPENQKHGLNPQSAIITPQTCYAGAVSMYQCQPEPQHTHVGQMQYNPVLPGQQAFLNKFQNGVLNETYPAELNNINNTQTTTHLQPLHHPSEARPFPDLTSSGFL

activation, inactive:
Cc1ccc(C(=O)N(CC(=O)NC2CCCC2)c2ccc(F)cc2)s1 2.22%
COC(=O)C1=C(N)Oc2c(oc(CO)cc2=O)C1c1c(F)cccc1Cl (centres undefined) -0.25%
COc1cc2[nH]c(=S)n(Cc3ccc(F)cc3)c(=O)c2cc1OC 0.4%
Cc1ccc(S(=O)(=O)N(C)CC(=O)NCC(c2ccc(F)cc2)N2CCOCC2)cc1 (centres undefined) -0.69%
O=C1NC(c2ccccc2)CCC1(Cl)Cl (centres undefined) 0.32%
COc1ccc(CCNC(=O)c2ccc(CS(=O)(=O)c3ccc(Br)cc3)o2)cc1OC 2.36%
COc1ccc(Nc2ncnc3sc(C)cc23)cc1 37%
CC(=O)Nc1ccc(NC(=O)CCCNC(=O)c2ccc(Cl)cc2)cc1 1.47%
Cc1occc1C(=O)Nc1cccc(S(=O)(=O)N2CCOCC2)c1 3.12%
O=C1Nc2ccccc2/C1=C/c1ccnc2ccccc12 8.16%
Cc1sc2ncnc(N3CCC(C(=O)Nc4nc5ccc(Cl)cc5s4)CC3)c2c1C 12.5%
Cc1cc(S(=O)(=O)Nc2ccc(C(=O)NCC(c3ccco3)N3CCCC3)cc2)ccc1F (centres undefined) 2.37%
Cc1ccc(CNC(=O)CC2Sc3ccccc3NC2=O)cc1 (centres undefined) 4%
C#CCNC(=O)C1=C[C@@H](c2ccccc2)[C@H](CCCO)[C@@H](OCC)O1 1.77%
CCOC(=O)c1c(S(=O)(=O)Nc2cccc(Cl)c2)c(C)n(C)c1C 21.5%
Cc1cccc(C)c1NC(=O)C1(C)c2cccc[n+]2CC(=O)N1Cc1cccs1 (centres undefined) 1.93%
O=C(CN1CCN(c2nc(-c3ccccc3)cs2)CC1)NCc1ccc2c(c1)OCO2 0.54%
O=C(Cc1c(F)cccc1Cl)Nc1ccc(-n2cnnn2)cc1 0.09%
Cc1nc(-c2ccccc2)sc1C(=O)/C=C/N(C)C 3.46%
COc1cccc(OC)c1C(=O)Nc1ccc2c(c1)n(C)c(=O)n2C 1.94%
CC(=O)c1nn(-c2cccc(C(F)(F)F)c2)c(=O)[nH]c1=O 0.72%
CC1=C(C(=O)OCc2ccccc2)C(c2ccco2)n2ncnc2N1 (centres undefined) 1.22%
CC(=O)c1ccc(NC(=O)CCNS(=O)(=O)c2cc(Br)cnc2N)cc1 2.25%
Nc1ccn(C2CC(O)C(CO)O2)c(=O)n1 (centres undefined) -4.38%
CCOC(=O)CCc1c(C)c(C#N)c2[nH]c3ccccc3n2c1=O 4.77%
COc1ccc(OCCNC(=O)c2cc(C3CC3)nc3c2cnn3C(C)C)cc1 5.03%
Cc1c(CN2CCC(n3nccc3NC(=O)CCc3ccccc3)CC2)cnn1C 1.39%
CCC(C)c1ccc(NC(=O)COC(=O)C2CCCC2)cc1 (centres undefined) -0.7%
COc1cc(OC)cc(C(=O)NCC(=O)N2CCCCCCC2)c1 17.3%
Cc1ccccc1NS(=O)(=O)CCCCC(Cl)(Cl)Cl -0.27%
O=C(COC(=O)c1ccc(O)cc1O)NNC(=O)c1cccs1 0.36%
Cc1ccc(C(=O)N/C(=C\c2cccs2)C(=O)NCCc2ccccn2)cc1C 0.25%
CC(C)C(NC(=O)c1cccc(S(=O)(=O)N2CCOCC2)c1)C(=O)NCCc1ccccn1 (centres undefined) -6.5%
CCCCSc1nc2ccccc2[nH]1 1.07%
CCS(=O)(=O)c1ccc(O)c(NC(=O)COc2ccc(Cl)cc2)c1 -3.28%
CN1CCN(C(CNS(=O)(=O)c2cccs2)c2cccnc2)CC1 (centres undefined) 0.06%
Nc1cccc(-c2cc(-c3ccccc3)nc(-c3cccc(N)c3)n2)c1 27.6%
CC[C@@]12C(=O)N(c3ccccc3)C(=O)N1[C@H](c1ccc(Br)cc1)[C@@H]1C(=O)N(C(C)(C)C)C(=O)[C@@H]12 -0.76%
C[C@@H]1NC(=O)c2cc([N+](=O)[O-])cc(F)c2NCCC[C@@H](C(N)=O)NC(=O)[C@H](CC(N)=O)NC1=O -4.67%
Cc1ccc(S(=O)(=O)N2CCOCC2)cc1NC(=O)COC(=O)c1cnccn1 0.82%
COC(C[C@@H]1O[C@@H]1C(=O)[C@H](C)OCc1ccccc1)OC -0.2%
CCOc1ccccc1NC(=O)CCS(=O)(=O)c1cccc2nsnc12 11.7%
CC1(C)CC(=O)C=C(NCCN2CCNCC2)C1 3.32%
O=C(NC(=S)N1CCN(Cc2ccccc2)CC1)c1ccccc1 2.61%
C[C@@H](Nc1nc(-c2ccccc2)nc2c1oc1ccccc12)C(=O)O 16.4%
O=C(NCCc1ccc(Cl)cc1Cl)c1cc([N+](=O)[O-])c[nH]c1=O 6.38%
O=C(NCCCn1ccnc1)c1cc2c(s1)CCCC2 46.3%
Cc1ccc(Nc2nc(-c3ccc(O)cc3O)cs2)nc1 16.5%
CCCOc1ccc(Cl)cc1Nc1nc(NCCO)nc(N2CCCC2)n1 12.8%
Cc1ccc(/C([O-])=C(/C(=S)NCc2ccco2)[n+]2ccccc2)cc1[N+](=O)[O-] 2.88%
O=C(CCl)Nc1cccc(CP(=O)(c2ccccc2)c2ccccc2)c1 -0.56%
O=C(Nc1cccnc1Cl)c1cc(-c2ccccc2O)on1 5.22%
COc1c(O)cccc1-c1nnn(CCC(=O)OCC(=O)c2ccccc2)n1 1.67%
CCS(=O)(=O)N1Cc2ccccc2CC1C(=O)Nc1nc2ccc(F)cc2s1 (centres undefined) -3.42%
CCc1nc2sc(C(=O)O)c(N)c2c2c1CCCC2 0.64%
COc1ccccc1C(=O)Nc1ccc(NC(=O)c2ccco2)c(C)c1 40.4%
Cc1cc(=O)oc2cc(NC(=O)C(C)Oc3ccccc3)ccc12 (centres undefined) 2.24%
CC(NC(=O)CN1CCN(Cc2ccc(Cl)cc2)C1=O)c1ccc2c(c1)OCCO2 (centres undefined) 0.39%
CC(C)[C@H](NC(=O)N1CC(=O)Nc2ccccc21)C(=O)N[C@@H](Cc1c[nH]c2ccccc12)C(=O)O 10.6%
O=C(NC1CCCC1)C(=O)c1c[nH]c2ccccc12 -1.15%
O=C(CCNS(=O)(=O)c1ccc(Br)cc1)NCC1CCCO1 (centres undefined) 0.8%
CCc1ccccc1NC(=O)c1ccc2snnc2c1 0.7%
COc1cc(OC)cc(-c2sc3ccc(OC)cc3c2-c2ccc3cc[nH]c3c2)c1 13%
COc1ccc(N(C(=O)CNC(=O)c2ccco2)C(C(=O)NCC2CCCO2)c2ccccc2)cc1Cl (centres undefined) -0.46%
CNc1nc(Nc2ccc(C)c(Cl)c2)nc(N)c1[N+](=O)[O-] 38.2%
CCOC(=O)c1c(C)[nH]c(C(=O)COc2ccc3c(c2)OCO3)c1C 30.7%
Cc1cc(C)nc(SCc2nnc(SCC(=O)OC3CCCCC3)o2)n1 0.2%
COc1ccc(CNC(=O)CNC(=O)c2sc3ccccc3c2Cl)cc1OC -3.5%
Cn1c(=O)c2c(ncn2CC(COCc2ccccc2Cl)OCc2ccccc2Cl)n(C)c1=O (centres undefined) 0.3%
COc1cc(/C=N/Nc2nn3cnnc3c3ccccc23)cc(OC)c1OC 38.4%
CN(C)C1=NC[C@H](Cc2ccccc2)N1CCc1ccc(F)cc1 5.16%
O=C(CCC(=O)N/N=C/c1ccc(Br)o1)N/N=C/c1ccc(Br)o1 4.48%
COc1ccc(Cl)cc1NS(=O)(=O)c1cccc(C(=O)NCC2CCCO2)c1 (centres undefined) -1.04%
CSc1ncccc1C(=O)Nc1cccc(S(=O)(=O)N2CCOCC2)c1 -0.18%
O=C(CCS(=O)(=O)Cc1ccccc1)Nc1ccc2c(c1)OCCO2 3.19%
N#C/C(=C\c1cccnc1)C(=O)Nc1ccc(SC(F)F)cc1 3.63%

activation, active:
COc1cccc2sc(Nc3nc(C)c(C(C)=O)s3)nc12 67.4%
Nc1ccc2nn(-c3ccc(Cl)cc3)nc2c1 109%
CCN(CC)C(=O)c1sc2nc(-c3ccccc3)ccc2c1N 76.4%
CC(C)n1ncc2c(C(=O)Nc3ccc(CC#N)cc3)cc(C3CC3)nc21 89.9%
CCSc1nsc(NC(=O)Nc2cccc(C(C)=O)c2)n1 76.5%
CCCc1cc(=O)oc2c(C)c(OCC(=O)NCc3ccccn3)ccc12 65.7%
Cc1cccc(N=Nc2c(O)[nH]c3ccc(F)cc23)c1 93%
O=C(CC1Nc2ccccc2NC1=O)Nc1ccccc1 (centres undefined) 101%
Cc1cc(SCC(=O)NCCN2C(=O)CSC2=O)nc2ccccc12 55.3%
Cc1c(C)c(C)c2[nH]c(=S)[nH]c2c1C 52.1%
[O-][n+]1c2c(nn1-c1ccc(Cl)c(Cl)c1)-c1nonc1CC2 78.5%
Cc1cccc2cc(C#N)c(N3CCCC3)nc12 51.3%
CC(C)OC(=O)CN1C(=O)C(=O)c2ccccc21 101%
N#CC1=C(N)Oc2c(sc3ccccc23)C1c1ccco1 (centres undefined) 74.7%
COCCNc1nc(-c2ccccc2)nc2c1oc1ccccc12 88.9%
CCOC(=O)c1c(C)n(C)c2ccc(OC)c(NS(=O)(=O)CC)c12 55.7%
N#C/C(=C(/O)COc1cccc2ccccc12)c1nc2ccccc2[nH]1 93.7%
O=C(Nc1ccccc1)Nc1nc2ccccc2s1 74.5%
